Counter-ions that a name gives are not always drawn. ± gives the standard deviation of the averaged measurements. In all, about 1,300 compounds were measured (“normalised cell viability”: median about 1, lowest 2% from about 0.15 on). This excerpt belongs to a sample that is enriched for the lowest values.

This test has as its system V-C8 + BRCA2 (BRCA2-proficient hamster cells). As to the kind of experiment: normalised cell viability (fraction of plate median); higher = more viable cells (less toxic). The note with it: 5 µM. The method, boiled down: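 Hamster V-C8 cells with and without restored BRCA2 were exposed in 96-well plates to library drugs at 5 μM for 3 days (screen 1) or 6 days (screen 2). Cell viability was scored by resazurin assay, then median-plate normalised, averaging triplicate wells.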

`CC(C)(O/N=C(\C(=O)N[C@@H]1C(=O)N2C(C(=O)[O-])=C(C[n+]3ccccc3)CS[C@H]12)c1csc(N)n1)C(=O)O` [Ceftazidime pentahydrate]: the normalised cell viability came out at 1.03 ± 0.011 (treatment time: 3 days) and 1 ± 0.039 (treatment time: 6 days).
For `CNNCc1ccc(C(=O)NC(C)C)cc1` [Procarbazine hydrochloride], in that order: 0.879 ± 0.049 and 0.956 ± 0.099.
For `CCCN(CCC)C(=O)C(CCC(=O)O)NC(=O)c1ccccc1` (configuration not stated) [Proglumide], in that order: 0.993 ± 0.11 and 0.986 ± 0.14.
For `O=C(Nc1cccc2c(=O)cc(-c3nnn[nH]3)oc12)c1ccc(OCCCCc2ccccc2)cc1` [Pranlukast], in that order: 1.06 ± 0.05 and 1.08 ± 0.049.
Take `C[C@@H]1C[C@H]2[C@@H]3C[C@H](F)C4=CC(=O)C=C[C@]4(C)[C@@]3(Cl)[C@@H](O)C[C@]2(C)[C@H]1C(=O)COC(=O)C(C)(C)C` [Clocortolone pivalate]: the normalised cell viability is, setting by setting: (treatment time: 3 days) 1.03 ± 0.27; (treatment time: 6 days) 0.899 ± 0.07.
For `O=C1Cc2cc(CCN3CCN(c4nsc5ccccc45)CC3)c(Cl)cc2N1` [Ziprasidone  Hydrochloride], in that order: 0.206 ± 0.016 and 0.23 ± 0.013.
Taken in the same sequence, the figures for `Cc1cc2cc3c(C)cc(=O)oc3c(C)c2o1` [Trioxsalen] were 0.991 ± 0.036 and 0.818 ± 0.12.
For `COC(=O)Nc1nc2cc(C(=O)c3ccc(F)cc3)ccc2[nH]1` [Flubendazol], in that order: 0.168 ± 0.017 and 0.167 ± 0.0085.
Regarding `CO/N=C(\C(=O)N[C@@H]1C(=O)N2C(C(=O)OC(C)OC(C)=O)=C(COC(N)=O)CS[C@H]12)c1ccco1` (some centres not stated) [Cefuroxime axetil], the normalised cell viability runs as follows: (treatment time: 3 days) 1.01 ± 0.057; (treatment time: 6 days) 1.04 ± 0.12.
For `CN[C@@H]1[C@H](O[C@H]2[C@H](O[C@H]3[C@H](O)[C@@H](O)[C@H](NC(=N)N)[C@@H](O)[C@@H]3NC(=N)N)O[C@@H](C)[C@]2(O)CO)O[C@@H](CO)[C@H](O)[C@H]1O` [Dihydrostreptomycin sulfate], the normalised cell viability reads like this: (treatment time: 3 days) 0.911 ± 0.07; (treatment time: 6 days) 0.983 ± 0.042.
Taken in the same sequence, the figures for `CN1CCN(CCCN2c3ccccc3Sc3ccc(S(=O)(=O)N(C)C)cc32)CC1` [Thioproperazine dimesylate] were 0.884 ± 0.11 and 0.834 ± 0.039.
With `OCCN1CCN(CCCN2c3ccccc3Sc3ccc(C(F)(F)F)cc32)CC1` [Fluphenazine dihydrochloride], the normalised cell viability is, setting by setting: (treatment time: 3 days) 0.825 ± 0.062; (treatment time: 6 days) 0.662 ± 0.096.
For `CC[C@H](C)C(=O)O[C@H]1C[C@@H](C)C=C2C=C[C@H](C)[C@H](CC[C@@H]3C[C@@H](O)CC(=O)O3)[C@H]21` [Lovastatin], the normalised cell viability is 0.19 ± 0.015 (treatment time: 3 days) and 0.153 ± 0.019 (treatment time: 6 days).
For `CC[C@H](C)C(=O)O[C@H]1C[C@H](O)C=C2C=C[C@H](C)[C@H](CC[C@@H](O)C[C@@H](O)CC(=O)O)[C@H]21` [Pravastatin], in that order: 0.969 ± 0.14 and 1.02 ± 0.089.
Taken in the same sequence, the figures for `NCC[C@H](O)C(=O)N[C@@H]1C[C@H](N)[C@@H](O[C@H]2O[C@H](CN)[C@@H](O)[C@H](O)[C@H]2O)[C@H](O)[C@H]1O[C@H]1O[C@H](CO)[C@@H](O)[C@H](N)[C@H]1O` [Amikacin hydrate] were 0.584 ± 0.023 and 0.699 ± 0.089.
Take `NCCNCCNCCNCCN` [Tetraethylenepentamine pentahydrochloride]: the normalised cell viability (treatment time: 3 days) stood at 0.972 ± 0.03 and the normalised cell viability (treatment time: 6 days) turned out to be 1.01 ± 0.024.
Taken in the same sequence, the figures for `CN(C/C=C/C#CC(C)(C)C)Cc1cccc2ccccc12` [Terbinafine] were 0.206 ± 0.0049 and 0.339 ± 0.031.
Take `Nc1ccn([C@@H]2CS[C@H](CO)O2)c(=O)n1` [Lamivudine]: the normalised cell viability is, setting by setting: (treatment time: 3 days) 0.335 ± 0.012; (treatment time: 6 days) 0.406 ± 0.023.
For `CC(C(=O)O)c1ccc2c(c1)[nH]c1ccc(Cl)cc12` (configuration not stated) [Carprofen], the normalised cell viability (treatment time: 3 days) was determined as 1.04 ± 0.11 and the normalised cell viability (treatment time: 6 days) was determined as 1.04 ± 0.13.
For `CC(C)(C)NC[C@H](O)c1ccc(O)c(CO)c1` [Levalbuterol hydrochloride], in that order: 0.965 ± 0.089 and 1.004 ± 0.0069.
For `CNC(=O)c1c(I)c(C(=O)NCC(=O)Nc2c(I)c(C(=O)O)c(I)c(C(=O)NCCO)c2I)c(I)c(N(C)C(C)=O)c1I` [Ioxaglic acid], in that order: 1 ± 0.058 and 1.11 ± 0.086.
In the case of `C[C@H]1O[C@@H](O[C@H]2[C@@H](O)C[C@H](O[C@H]3[C@@H](O)C[C@H](O[C@H]4CC[C@@]5(C)[C@H](CC[C@@H]6[C@@H]5C[C@@H](O)[C@]5(C)[C@@H](C7=CC(=O)OC7)CC[C@]65O)C4)O[C@@H]3C)O[C@@H]2C)C[C@H](O)[C@@H]1O` [Digoxin], the normalised cell viability runs as follows: (treatment time: 3 days) 1.06 ± 0.036; (treatment time: 6 days) 1.07 ± 0.13.
For `COc1nc(C)nc(Cl)c1NC1=NCCN1` [Moxonidine], in that order: 1.014 ± 0.0037 and 0.9963 ± 0.0028.
For `COC(=O)C1=C(C)NC(C)=C(C(=O)OC(C)C)C1c1cccc2nonc12` (configuration not stated) [Isradipine], in that order: 1.02 ± 0.032 and 0.9264 ± 0.0066.
For `NS(=O)(=O)c1cc(C2(O)NC(=O)c3ccccc32)ccc1Cl` (configuration not stated) [Chlorthalidone], in that order: 1.1 ± 0.018 and 1.03 ± 0.079.
In the case of `CC1CC(OC(=O)c2ccccc2O)CC(C)(C)C1` (configuration not stated) [Homosalate], the normalised cell viability reads like this: (treatment time: 3 days) 1.03 ± 0.04; (treatment time: 6 days) 1.02 ± 0.074.
Taken in the same sequence, the figures for `Clc1cnccn1` [2-Chloropyrazine] were 1.02 ± 0.036 and 1.02 ± 0.071.
Taken in the same sequence, the figures for `CO[C@@]1(NC(=O)CSCC#N)C(=O)N2C(C(=O)O)=C(CSc3nnnn3C)CS[C@@H]21` [Cefmetazole sodium salt] were 0.959 ± 0.029 and 0.98 ± 0.072.
Regarding `CN(C)C(=O)C(CCN1CCC(O)(c2ccc(Cl)cc2)CC1)(c1ccccc1)c1ccccc1` [Loperamide hydrochloride], the normalised cell viability reads like this: (treatment time: 3 days) 0.687 ± 0.041; (treatment time: 6 days) 0.67 ± 0.057.
As to `CN1C(C)(C)CCCC1(C)C` [Pempidine tartrate], the normalised cell viability by setting is: (treatment time: 3 days) 1.1 ± 0.035; (treatment time: 6 days) 1.007 ± 0.0034.
Consider `CN1[C@@H]2CC[C@H]1C[C@@H](OC(=O)c1c[nH]c3ccccc13)C2` [Tropisetron HCl], for which the normalised cell viability (treatment time: 3 days) came to 1.05 ± 0.12 and the normalised cell viability (treatment time: 6 days) was 1.24 ± 0.074.

Source of the values: the supplement of paper PMC6609913.
